Compounds without any hit were thinned out: in the full panel of roughly 79,000, 15% have a hit. Values without a mark were called inactive. No stated cut-off is given here; in the data, active means growth inhibition above about 70%; inactive means the rest.

The nature of this assay: NCI Yeast Anticancer Drug Screen. Data for the rad50 strain (AID 155).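 Further: 0% = growth of vehicle-only cultures of the same strain.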 As to conditions: S. cerevisiae rad50 strain growth inhibition; at 50.0 µM; active compounds read high. In a few lines: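 Genetically altered yeast (DNA repair pathway); compound treatment; growth inhibition vs vehicle ctrl.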
Turning to `CC1c2c(cc(=O)n(C)c2O)C(=O)N1Cc1ccccc1` (stereo not given), the growth inhibition is 2%.
On to `Cc1cc(C)[n+]([O-])c(C)c1`, for which the growth inhibition is -14.6%.
The result for `Cc1cc2c(=O)cc(-c3ccc(C(F)(F)F)cc3)oc2c(C(=O)O)c1C` reads -34.6%.
With `CCOC(=O)C1(C(=O)OCC)C2C=CC(C2)C1C(=O)OC` (stereo not given) the figure was -0.65%; with `CC(NC(=O)C(C)(C)C)c1ccc2c(c1)OCCO2` (stereo not given), -4.45%.
With `CCOC(=O)/C(N=Nc1ccc(O)cc1)=C(\C)O` the figure was -6.4%.
In the case of `CCOC(=O)CCC(NC(=O)c1ccc(OCc2ccc3nc(OC)c(OC)nc3c2)cc1)C(=O)OCC` (stereo not given), the growth inhibition was -14.2%.
Take `Cc1cc(C)c(CSc2cc(N)nc(N)c2N)c(C)c1`: the growth inhibition is 15.4%.
The result for `[O-][n+]1c2ccc(Cl)cc2nc2ccc(Cl)cc21` reads -9.35%; that for `CCC(/C=N\NC(=O)CCCC(=O)N/N=C/C(CC)CC)CC`, -0.5%.
The result for `O=C(Nc1ccccn1)OCCCl` reads -1.6%; that for `Nc1nc(Cc2ccccc2)cs1`, 24.7%.
In the case of `O=C(O)C(O)c1c[nH]c2ccccc12` (stereo not given), the growth inhibition is -4.85%.
The result for `CC(=O)Oc1c(C)c2c(O)c3c1C1=C(OCOC1=C(C)C3=O)/C(C)=C\C(C)(O)C(O)C(C)C(O)C1C(=O)OC(C(C)C1O)C(C)(O)/C=C/C=C(C)C(=O)N2` (stereo not given) reads 16.2%.
The result for `COc1ccc(CC2OCCC3c4ccccc4NC23)cc1OC` (stereo not given) reads -3.2%.
Regarding `CS(=O)(=O)Nc1cccc(C(=O)NN)c1`, the growth inhibition is -8.1%.
With `O=C1c2ccccc2-c2ccc(-c3ccc4c5c(cccc35)C(=O)c3ccccc3-4)c3cccc1c23` the figure was -21.9%; with `CCCCCCCCCCCCCC(=O)Oc1ccc([N+](=O)[O-])cc1`, -2.65%; with `S=C=Nc1ccc(CSc2nc3ccccc3[nH]2)cc1`, 0.8%.
The result for `CCCCCCC(=O)/C=C/c1ccc(Cl)cc1` reads 11.9%; that for `Cc1n(C)nn[n+]1C`, 2.65%.
The result for `CC(=O)OC1CCC2(C)C(CCC3C2CC(OC(C)=O)C2(C)C(C(C)CCC(c4ccccc4)c4ccccc4)CCC32)C1` (stereo not given) reads 9.1%; that for `CCOC(=O)C(C#N)=C1CC(C)OC(C)C1` (stereo not given), 12.3%.
With `CCCCCCCCCCCCCCCCCC(=O)c1ccc(OC)c(OC)c1`, the growth inhibition is -14.8%.
With `O=C1NC(c2ccccc2)C1N(Cc1ccccc1)Cc1ccccc1` (stereo not given) the figure was 21.3%.
With `CCOC(=O)C(CC)(C(=O)OCC)C(C)CC` (stereo not given) the figure was 11.3%; with `CC1(C(N)=O)CCC1`, 1.8%.
The result for `CCSC(SCC)C(NC(C)=O)C(O)C(O)COC(=O)c1ccccc1` (stereo not given) reads 6.05%; that for `O=C(O)C1Cc2c([nH]c3ccccc23)C(c2ccccc2)N1` (stereo not given), 1.3%.
For the molecule `O=C(Nc1ccccc1)C1CC2C=CC1C2` (stereo not given), the growth inhibition was 2.3%.
With `CCOC(=O)c1nc2c(n(O)c1=N)CCC/C2=N\O` the figure was 4.1%; with `NC(=O)ON=C1CCN(Cc2ccccc2)CC1`, 30.4%.
The result for `O=C(O)C(O)C(O)C(O)C(O)C(O)CO.[NH-]C1CCCCC1[NH-].[Pt+2]` (stereo not given) reads -18.3%; that for `CC1(C)CCCCC1=O`, -0.15%.
The result for `O=S(=O)(c1ccc(NC(=S)N2CCOCC2)cc1)N1CCCCC1` reads -3.45%; that for `CCOP(=O)(OCC)C(C)(CC)NC1=NC(C(F)(F)F)(C(F)(F)F)NC(=O)N1` (stereo not given), -2.2%.
Take `COc1ccc(NC(=O)CC(=O)n2nc(C)c(N=Nc3ccccc3C(=O)O)c2C)cc1`: the growth inhibition is 8.6%.
The result for `CC1(C#N)CCCC(c2ccccc2)(c2ccccc2)C1=O` (stereo not given) reads 43.2%; that for `CC(=O)c1nc(C#N)c(N)o1`, 1.9%; that for `COC(=O)C(CO)NC(=O)C(CC(C)C)NC(=O)C(CC(C)C)NC(=O)OCc1ccccc1` (stereo not given), 34.6%.

(Values after PubChem BioAssay (NCI).)
